Screening data: PubChem BioAssay, National Center for Advancing Translational Sciences (NCATS)
DT40 TDP1 CPT: qHTS for Inhibitors of human tyrosyl-DNA phosphodiesterase 1 (TDP1): qHTS in cells in presence of CPT | AID 686979, 2013 | actives 12% (n = 420,000) | Potency, µM (top dose mostly 46.2 µM), for inactives: at the highest dose activity change, negative = growth inhibition, actives largely listed as inhibitors | chicken DT40 Tdp1-/-;hTDP1 cells + 20 nM CPT, ATP luminescence, 48 h; note: potency is the fitted concentration of half-maximal effect; nearly all actives have a fitted effect of over 55% in size
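Cell growth measured by CellTiter-Glo luminescence after a minimum 48 h, 37 C compound exposure with 20 nM CPT in Tdp1-knockout DT40 cells stably expressing hTDP1, seeded 400/well; qHTS titration format.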
HT1080 IDH1KD tx: qHTS for induction of synthetic lethality in tumor cells producing 2HG: qHTS for the HT-1080-IDH1KD cell line; HT-1080 IDH1 knockdown viability, ATP luminescence, 48 h; Potency, µM (doses to about 46.1 µM), for inactives: at the top dose activity, negative = toxicity, hits mostly cytotoxic; actives 2% (n = 360,000);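 note: potency is the fitted concentration of half-maximal effect; 0% = DMSO wells and -100% = cell-free medium wells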
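CellTiter-Glo luminescence after 48 h compound exposure at 37 degrees C of IDH1-knockdown HT-1080 cells in 5% FBS RPMI. %Activity scaled between DMSO wells and cell-free media wells, with curves fitted and assigned curve classes.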
HT1080NT lethal: qHTS for induction of synthetic lethality in tumor cells producing 2HG: qHTS for the HT-1080-NT fibrosarcoma cell line. HT-1080-NT fibrosarcoma viability, CellTiter-Glo ATP luminescence, 48 h. Potency, µM (top dose mostly 46.1 µM), for the others: at the highest dose activity, negative = less viability, most hits filed as cytotoxic. actives 1.6% (n = 360,000). AID 686970, 2013;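 note: NT is the 2HG producing partner of a matched IDH1 knockdown line; potency is the fitted concentration of half-maximal effect; 0% = DMSO-treated cells and -100% = media-only wells without cells; nearly all actives have a fitted effect of over 55% in size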
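Read-out is CellTiter-Glo luminescence after 10 minutes at room temperature, following 48 hours' compound treatment of HT-1080-NT cells (750 cells/well, RPMI, 5% FBS, 37 degrees C).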
TDP1 cell noCPT: qHTS for Inhibitors of human tyrosyl-DNA phosphodiesterase 1 (TDP1): qHTS in cells in absence of CPT. DT40 Tdp1-/- hTDP1 cells, no CPT, ATP luminescence, 48 h. Potency, µM (titrated, usually from 46.2 µM), for inactives: at the top dose activity change, negative = growth inhibition, actives largely listed as inhibitors. actives 15% (n = 420,000); note: potency is the fitted concentration of half-maximal effect; nearly all actives have a fitted effect of over 55% in size
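Cells were dispensed at 400 per well, compounds added by pin tool, plates incubated ≥48 hr at 37 °C, then CellTiter-Glo added for 30 min at room temperature before luminescence reading. Line: DT40 Tdp1-/- complemented with hTDP1; camptothecin omitted.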
IL1B secr inh: qHTS for Inhibitors of Inflammasome Signaling: IL-1-beta AlphaLISA Primary Screen; THP-1 LPS/ATP IL-1B secretion, AlphaLISA, 16 h; stronger effect = lower value; activity change, % at 57.5 µM; actives 4.7% (n = 360,000); AID 743279, 2014; in the data active = activity change below about -50%; inconclusive = mostly about -30% to -49%
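Secreted IL-1B measured by AlphaLISA bead assay after 16 h compound exposure of THP-1 cells; compounds (final up to 57.5 uM) added 1 h before LPS (250 ng/mL) and ATP (1.25 mM) stimulation; lower signal means less secretion.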
* hit, by the source's call; [ ] = dose if it differs, or a comment. Rows were chosen to be rich in hits. Some 19% of all compounds tested hit in one or more screens of this group. Unless noted, calls come from the whole dose curve; as a rule, active = well fitted curve in the direction sought with a large enough effect; inconclusive = small, poorly fitted or top-dose-only effect, or another doubt; inactive = no such curve, though single readings can be large; an effect the other way counts as inactive or inconclusive. Unless noted, % is set by controls: 0 for no effect and ±100 for the full control effect.

`Cc1cc(C)c(S(=O)(=O)N2CCCc3ccccc32)c(C)c1` gave DT40 TDP1 CPT inconclusive, HT1080 IDH1KD tx 2%, HT1080NT lethal 8%, TDP1 cell noCPT inconclusive and IL1B secr inh 29.
Screening Cc1cc(C)c2c(n1)NCCC2 returned DT40 TDP1 CPT -3% and TDP1 cell noCPT -1%.
COc1cccc(NC(=O)CN(C)C(C)C(=O)NC(C)c2ccc(Cl)cc2Cl)c1 (stereo not given) was read as DT40 TDP1 CPT inconclusive, HT1080 IDH1KD tx 1%, HT1080NT lethal 0%, TDP1 cell noCPT 18µM* and IL1B secr inh -8.
O=C(C1=C(c2ccccc2)C(=O)c2ccccc2C1=O)c1ccccc1 was read as DT40 TDP1 CPT 2.1µM*, HT1080 IDH1KD tx 15µM*, HT1080NT lethal inconclusive, TDP1 cell noCPT 2.9µM* and IL1B secr inh -104*.
`Fc1cccc(-c2cc3nc4c(c(N5CCC6(CC5)OCCO6)n3n2)CCCC4)c1` gave DT40 TDP1 CPT 21µM*, HT1080 IDH1KD tx 0%, HT1080NT lethal -6%, TDP1 cell noCPT 23µM* and IL1B secr inh -70*.
Screening O=C(Nc1ccc(-c2n[nH]c(=S)o2)cc1)c1ccccc1Br returned DT40 TDP1 CPT 1%, HT1080 IDH1KD tx 5%, HT1080NT lethal 12%, TDP1 cell noCPT -15% and IL1B secr inh 44.
For Cc1ccc(NC(=O)CSCC(=O)Nc2ccccc2N2CCCCC2)cc1 the results were DT40 TDP1 CPT inconclusive, HT1080 IDH1KD tx -7%, HT1080NT lethal -3%, TDP1 cell noCPT inconclusive and IL1B secr inh -63*.
COc1ccc(NC(=O)N2CC[C@@]3(CCCN(C(=O)c4c(C)noc4C)C3)C2)cc1 was read as DT40 TDP1 CPT -9% and TDP1 cell noCPT -12%.
Screening CCOc1ccc(Cc2nnc(SCC(=O)Nc3c(C)cccc3C)[nH]c2=O)cc1 returned DT40 TDP1 CPT -4%, HT1080 IDH1KD tx -2%, HT1080NT lethal 3%, TDP1 cell noCPT inconclusive and IL1B secr inh 5.
Screening O=[N+]([O-])c1ccc(-c2ccc(/C=N/Nc3nc(N4CCCC4)nc(N4CCCC4)n3)o2)cc1 returned DT40 TDP1 CPT 15µM*, HT1080 IDH1KD tx 7%, HT1080NT lethal 2%, TDP1 cell noCPT 4.6µM* and IL1B secr inh 41.
For Cc1cc(O)c(C(C)C)cc1NC(=S)Nc1cc(C(C)C)c(O)cc1C the results were DT40 TDP1 CPT inconclusive, HT1080 IDH1KD tx -16%, HT1080NT lethal 1%, TDP1 cell noCPT inconclusive and IL1B secr inh -55*.
`Cc1cccc(NC(=O)CSc2nnc(Cc3ccccc3)o2)c1` gave DT40 TDP1 CPT -9%, HT1080 IDH1KD tx 8%, HT1080NT lethal 11%, TDP1 cell noCPT -13% and IL1B secr inh 7.
CCNc1nc2c(c(=O)n(Cc3ccccc3)c(=O)n2C)n1Cc1ccccc1 was read as DT40 TDP1 CPT inconclusive, HT1080 IDH1KD tx inconclusive, HT1080NT lethal -15%, TDP1 cell noCPT inconclusive and IL1B secr inh inconclusive.
Screening N/C(Cc1cccc2ccccc12)=N\OC(=O)c1ccccc1F returned DT40 TDP1 CPT 7%, HT1080 IDH1KD tx -14%, HT1080NT lethal 0%, TDP1 cell noCPT 5% and IL1B secr inh 4.
CC1CC(C)CN(S(=O)(=O)c2ccc(C(=O)Nc3sccc3C(N)=O)cc2)C1 (stereo not given) was read as DT40 TDP1 CPT 18µM*, HT1080 IDH1KD tx inconclusive, HT1080NT lethal -25%, TDP1 cell noCPT 21µM* and IL1B secr inh 24.
For CCOC(=O)c1c(C)c(C)n(Cc2cccc(OC)c2OC)c1C the results were DT40 TDP1 CPT inconclusive, HT1080 IDH1KD tx -4%, HT1080NT lethal -1%, TDP1 cell noCPT 23µM* and IL1B secr inh -11.
C=CCCOc1ccccc1C(N)=O was read as DT40 TDP1 CPT -21%, HT1080 IDH1KD tx 7%, HT1080NT lethal 8%, TDP1 cell noCPT -23% and IL1B secr inh 12.
O=C(Nc1ccc(F)c(Cl)c1)c1cc(C2CCCN(S(=O)(=O)c3cccs3)C2)on1 (stereo not given) was read as DT40 TDP1 CPT inconclusive, HT1080 IDH1KD tx -26%, HT1080NT lethal -20%, TDP1 cell noCPT inconclusive and IL1B secr inh -26.
O=c1c(C(c2nnnn2C2CCCCC2)N2CCCCC2)coc2ccc(Cl)cc12 (stereo not given) was read as DT40 TDP1 CPT inconclusive, HT1080 IDH1KD tx 4%, HT1080NT lethal -4%, TDP1 cell noCPT 21µM* and IL1B secr inh -19.
`C[C@@H](NC(=O)c1coc(=O)c(Br)c1)c1ccccc1` gave DT40 TDP1 CPT 0.46µM*, HT1080 IDH1KD tx 8.2µM*, HT1080NT lethal 9.2µM*, TDP1 cell noCPT 0.73µM* and IL1B secr inh -6.
Screening Cc1nc2cc(NC(=O)Nc3ccccc3Cl)ccc2n1C returned DT40 TDP1 CPT -18%, HT1080 IDH1KD tx -22%, HT1080NT lethal -13%, TDP1 cell noCPT inconclusive and IL1B secr inh inconclusive.
Screening COc1cccc(NC(=O)N2CCc3nc(Nc4cc(Cl)cc(Cl)c4)ncc3C2)c1 returned DT40 TDP1 CPT inconclusive, HT1080 IDH1KD tx -13%, HT1080NT lethal inconclusive, TDP1 cell noCPT 23µM* and IL1B secr inh -54*.
`CC(c1ccon1)N(C)Cc1cn(Cc2ccccc2)nc1-c1ccc2c(c1)OCO2` (stereo not given) gave DT40 TDP1 CPT 18µM*, HT1080 IDH1KD tx -1%, HT1080NT lethal -2%, TDP1 cell noCPT inconclusive and IL1B secr inh -29.
`O=C(CSc1nnc(-c2ccccn2)n1Cc1ccco1)c1ccc(Cl)cc1` gave DT40 TDP1 CPT 16µM*, HT1080 IDH1KD tx -11%, HT1080NT lethal 0%, TDP1 cell noCPT 29µM* and IL1B secr inh -3.
For CN1C[C@@H]2[C@@H]3C(=O)N(C)C(=O)[C@@H]3[C@](Cc3ccccc3)(C1=O)N2C(=O)c1ccc(Cl)cc1 the results were DT40 TDP1 CPT -1%, HT1080 IDH1KD tx 6%, HT1080NT lethal 9%, TDP1 cell noCPT -5% and IL1B secr inh 10.
For O=C(CSc1nc2ccccc2nc1N1CCCCC1)Nc1ccc(F)cc1 the results were DT40 TDP1 CPT -11%, HT1080 IDH1KD tx 9%, HT1080NT lethal 1%, TDP1 cell noCPT inconclusive and IL1B secr inh -18.
